Results from PubChem BioAssay (NCI).
Compounds without any hit were thinned out: in the full panel of roughly 79,000, 15% have a hit. The source made the active and inactive calls. Cut-off read from the data, not from the text of the source: active = growth inhibition above about 70%; inactive = the rest.

Tests used:
[1] = NCI Yeast Anticancer Drug Screen. Data for the rad52 strain (AID 147);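 note: 0% = growth of vehicle-treated control cultures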; conditions: S. cerevisiae rad52 mutant growth inhibition, active compounds read high
In short: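 Compounds are applied to a genetically defined yeast strain lacking normal DNA damage repair, and inhibition of growth is expressed relative to cultures given vehicle only.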

[2] = NCI Yeast Anticancer Drug Screen. Data for the wt1 strain (AID 149);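 note: 0% = growth of vehicle-treated wt1 cultures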; conditions: S. cerevisiae wt1 strain (SPY 50644) growth inhibition, active compounds read high
In short: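 Readout: yeast growth inhibition, normalised to vehicle controls, in the wt1 strain exposed to test compounds.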

[3] = NCI Yeast Anticancer Drug Screen. Data for the rad50EPP+ strain (AID 151);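 note: 0% = growth of vehicle-treated control cultures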; conditions: S. cerevisiae rad50 mutant strain, active compounds read high
In short: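 Compounds were applied to the rad50EPP+ yeast strain, which bears a defined DNA repair alteration, and growth inhibition was determined relative to vehicle-treated cultures.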

[4] = NCI Yeast Anticancer Drug Screen. Data for the mgt1 strain (AID 153); conditions: S. cerevisiae mgt1 mutant growth inhibition, active compounds read high
In short: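 Strain: mgt1 yeast, one of a set carrying defined DNA damage repair or cell cycle control alterations. Compound-treated growth compared with vehicle.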

[5] = NCI Yeast Anticancer Drug Screen. Data for the rad50 strain (AID 155);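 note: 0% = growth of vehicle-only cultures of the same strain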; conditions: S. cerevisiae rad50 strain growth inhibition, active compounds read high
In short: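 Compounds were tested on a yeast strain with an engineered DNA damage repair alteration; the reported value is growth inhibition normalised to vehicle treatment.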

[6] = NCI Yeast Anticancer Drug Screen. Data for the mec2-1 strain (AID 157); conditions: S. cerevisiae mec2-1 strain, active compounds read high
In short: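 Strain: mec2-1 (DNA repair/cell cycle alteration). Compound exposure, then growth measured; inhibition expressed relative to vehicle.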

[7] = NCI Yeast Anticancer Drug Screen. Data for the rad14 strain (AID 159);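 note: 0% = growth of vehicle-treated control cultures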; conditions: S. cerevisiae rad14 strain growth inhibition, active compounds read high
In short: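 Compound-treated yeast with a defined DNA-repair lesion; growth inhibition normalised to vehicle-treated cultures.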

[8] = NCI Yeast Anticancer Drug Screen. Data for the sgs1 mgt1 strain (AID 161);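 note: 0% = growth of cultures given vehicle only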; conditions: S. cerevisiae sgs1 mgt1 strain, active compounds read high
In short: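 Mutant yeast exposed to compound; growth scored against vehicle-only wells.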

[9] = NCI Yeast Anticancer Drug Screen. Data for the CLN2oe strain (AID 163);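 note: 0% = growth of vehicle-only control cultures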; conditions: S. cerevisiae CLN2oe strain, active compounds read high
In short: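 Growth of a genetically modified yeast strain is measured after compound exposure and compared with cultures given vehicle alone.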

[10] = NCI Yeast Anticancer Drug Screen. Data for the cln2 rad14 strain (AID 165);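 note: 0% = growth equal to vehicle treated cultures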; conditions: S. cerevisiae cln2 rad14 strain, active compounds read high
In short: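 Compounds are applied to the cln2 rad14 yeast strain, and growth is then compared with that of vehicle-treated cultures to give inhibition.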

[11] = NCI Yeast Anticancer Drug Screen. Data for the bub3 strain (AID 167); conditions: S. cerevisiae bub3 mutant strain, active compounds read high
In short: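 Growth of a checkpoint-deficient yeast mutant is measured after compound exposure. Values represent inhibition relative to vehicle.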

[12] = NCI Yeast Anticancer Drug Screen. Data for the wt2 strain (AID 169);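 note: 0% = growth of vehicle-treated yeast cultures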; conditions: S. cerevisiae wt2 strain growth inhibition, active compounds read high
In short: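 This strain belongs to a panel of yeast strains with defined genetic alterations in DNA damage repair or cell cycle control. Compounds are applied, and growth inhibition is measured against vehicle-treated cultures.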

[13] = NCI Yeast Anticancer Drug Screen. Data for the mlh1 strain (AID 171);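 note: 0% = growth of vehicle-treated control cultures of the same strain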; conditions: S. cerevisiae mlh1 strain growth inhibition, active compounds read high
In short: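 Growth of the mutant yeast strain after compound exposure, expressed as inhibition relative to vehicle-only controls.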

[14] = NCI Yeast Anticancer Drug Screen. Data for the sgs1 strain (AID 173);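 note: 0% = growth of vehicle-only control cultures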; conditions: S. cerevisiae sgs1 mutant, active compounds read high
In short: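 Growth of a yeast strain bearing a defined genetic alteration is measured after compound treatment. Inhibition is expressed relative to vehicle-only controls.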

[15] = NCI Yeast Anticancer Drug Screen. Data for the mlh1 rad18 strain (AID 175); conditions: S. cerevisiae mlh1 rad18 strain growth inhibition, active compounds read high
In short: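 Read-out is yeast growth inhibition, calculated against vehicle-only controls. The compound was applied to a strain engineered with DNA damage repair alterations.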

[16] = NCI Yeast Anticancer Drug Screen. Data for the rad18 strain (AID 177); conditions: S. cerevisiae rad18 mutant growth inhibition, active compounds read high
In short: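 Growth of the mutant yeast strain after compound exposure, normalised to vehicle-only cultures.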

[17] = at 5.0 µM (retest, dose inferred, filed as 0.5)
[18] = at 50.0 µM (retest, dose inferred, filed as 5.0)

Measured: growth inhibition

CCCCN(CCC#N)c1ccc(/C=C/c2ccnc3ccccc23)cc1
active: [1]; at 100.0 µM 79% | [2]; at 100.0 µM 85% | [4]; at 100.0 µM 76% | [5]; at 100.0 µM 72% | [6]; [18] 80% | [6]; at 100.0 µM 80% | [8]; [18] 77% | [11]; [18] 73% | [12]; at 100.0 µM 83% | [13]; at 100.0 µM 76% | [14]; at 33.0 µM 73% | [14]; at 100.0 µM 84% | [15]; [18] 74% | [16]; at 100.0 µM 77%
inactive: [1]; at 1.2 µM -6% | [1]; at 3.7 µM -9% | [1]; at 11.0 µM -9% | [1]; at 33.0 µM 63% | [2]; at 1.2 µM -6% | [2]; at 3.7 µM -10% | [2]; at 11.0 µM -13% | [2]; at 33.0 µM 66% | [3]; at 1.2 µM -3% | [3]; at 3.7 µM 7% | [3]; at 11.0 µM 30% | [3]; at 33.0 µM 38% | [3]; at 100.0 µM 26% | [4]; at 1.2 µM -6% | [4]; at 3.7 µM -9% | [4]; at 11.0 µM 0% | [4]; at 33.0 µM 62% | [5]; at 1.2 µM -4% | [5]; at 3.7 µM -7% | [5]; [17] 36% | [5]; at 11.0 µM -6% | [5]; at 33.0 µM 46% | [5]; [18] 30% | [5]; at 50.0 µM -15.1% | [6]; at 1.2 µM -9% | [6]; at 3.7 µM -10% | [6]; [17] 4% | [6]; at 11.0 µM -9% | [6]; at 33.0 µM 45% | [6]; at 50.0 µM -6.1% | [7]; at 1.2 µM -8% | [7]; at 3.7 µM -10% | [7]; at 11.0 µM -5% | [7]; at 33.0 µM -1% | [7]; at 100.0 µM 56% | [8]; [17] -11% | [8]; at 50.0 µM 14.9% | [9]; at 1.2 µM -8% | [9]; at 3.7 µM -14% | [9]; at 11.0 µM -22% | [9]; at 33.0 µM -23% | [9]; at 100.0 µM 22% | [10]; [17] 2% | [10]; [18] 12% | [10]; at 50.0 µM -9.8% | [11]; at 1.2 µM -7% | [11]; at 3.7 µM -14% | [11]; [17] -7% | [11]; at 11.0 µM -13% | [11]; at 33.0 µM -3% | [11]; at 50.0 µM -8.45% | [11]; at 100.0 µM 53% | [12]; at 1.2 µM -9% | [12]; at 3.7 µM -12% | [12]; at 11.0 µM -1% | [12]; at 33.0 µM 69% | [13]; at 1.2 µM -3% | [13]; at 3.7 µM -6% | [13]; at 11.0 µM 10% | [13]; at 33.0 µM 55% | [14]; at 1.2 µM -4% | [14]; at 3.7 µM -5% | [14]; at 11.0 µM 17% | [15]; [17] 16% | [15]; at 50.0 µM 11.7% | [16]; at 1.2 µM -3% | [16]; at 3.7 µM -3% | [16]; at 11.0 µM 1% | [16]; at 33.0 µM 32%

Cc1c(C(=O)/C=C/c2ccccc2[N+](=O)[O-])[n+](=O)c2ccccc2n1[O-]
active: [1]; at 1.2 µM 78% | [1]; at 3.7 µM 90% | [1]; at 11.0 µM 93% | [1]; at 33.0 µM 93% | [1]; at 100.0 µM 93% | [3]; at 11.0 µM 77% | [3]; at 33.0 µM 76% | [3]; at 100.0 µM 79% | [4]; at 11.0 µM 93% | [4]; at 33.0 µM 94% | [4]; at 100.0 µM 96% | [5]; at 3.7 µM 86% | [5]; at 11.0 µM 90% | [5]; at 33.0 µM 91% | [5]; [18] 84% | [5]; at 50.0 µM 97.5% | [5]; at 100.0 µM 92% | [6]; at 11.0 µM 77% | [6]; at 33.0 µM 85% | [6]; [18] 83% | [6]; at 50.0 µM 90.5% | [6]; at 100.0 µM 89% | [7]; at 11.0 µM 73% | [7]; at 33.0 µM 74% | [7]; at 100.0 µM 76% | [8]; [18] 98% | [8]; at 50.0 µM 98% | [10]; at 50.0 µM 94.5% | [11]; at 50.0 µM 94.2% | [12]; at 3.7 µM 85% | [12]; at 11.0 µM 91% | [12]; at 33.0 µM 84% | [12]; at 100.0 µM 94% | [13]; at 3.7 µM 73% | [13]; at 11.0 µM 92% | [13]; at 33.0 µM 94% | [13]; at 100.0 µM 94% | [14]; at 1.2 µM 73% | [14]; at 3.7 µM 91% | [14]; at 11.0 µM 94% | [14]; at 33.0 µM 94% | [14]; at 100.0 µM 93% | [15]; [18] 94% | [15]; at 50.0 µM 98.2% | [16]; at 1.2 µM 84% | [16]; at 3.7 µM 90% | [16]; at 11.0 µM 92% | [16]; at 33.0 µM 92% | [16]; at 100.0 µM 93%
inactive: [2]; at 1.2 µM -1% | [2]; at 3.7 µM 22% | [2]; at 11.0 µM 42% | [2]; at 33.0 µM 49% | [2]; at 100.0 µM 60% | [3]; at 1.2 µM 41% | [3]; at 3.7 µM 67% | [4]; at 1.2 µM 10% | [4]; at 3.7 µM 61% | [5]; at 1.2 µM 66% | [5]; [17] 12% | [6]; at 1.2 µM 12% | [6]; at 3.7 µM 32% | [6]; [17] 2% | [7]; at 1.2 µM 37% | [7]; at 3.7 µM 61% | [8]; [17] 6% | [9]; at 1.2 µM 12% | [9]; at 3.7 µM 25% | [9]; at 11.0 µM 41% | [9]; at 33.0 µM 47% | [9]; at 100.0 µM 66% | [10]; [17] -4% | [10]; [18] 54% | [11]; at 1.2 µM -1% | [11]; at 3.7 µM 42% | [11]; [17] -3% | [11]; at 11.0 µM 29% | [11]; at 33.0 µM 33% | [11]; [18] 57% | [11]; at 100.0 µM 29% | [12]; at 1.2 µM 44% | [13]; at 1.2 µM 25% | [15]; [17] 8%

O=S(=O)(NC1CCCC(c2ccccc2)C1)c1ccccc1 (stereo unspecified)
inactive: [1]; at 1.2 µM 1% | [1]; at 3.7 µM 3% | [1]; at 11.0 µM 3% | [1]; at 33.0 µM 10% | [2]; at 1.2 µM -1% | [2]; at 3.7 µM -4% | [2]; at 11.0 µM 2% | [2]; at 33.0 µM -3% | [2]; at 100.0 µM 50% | [3]; at 1.2 µM -1% | [3]; at 3.7 µM 1% | [3]; at 11.0 µM -1% | [3]; at 33.0 µM 3% | [3]; at 100.0 µM 20% | [4]; at 1.2 µM -3% | [4]; at 3.7 µM -2% | [4]; at 11.0 µM -1% | [4]; at 33.0 µM -2% | [5]; at 1.2 µM 3% | [5]; at 3.7 µM 3% | [5]; [17] -9% | [5]; at 11.0 µM 2% | [5]; at 33.0 µM 11% | [5]; at 50.0 µM 18.2% | [6]; at 1.2 µM -8% | [6]; at 3.7 µM -2%
active: [1]; at 100.0 µM 90% | [4]; at 100.0 µM 95% | [5]; [18] 71% | [5]; at 100.0 µM 93%
